# In the library only some 8.7% were active in any assay of this set; here they are far more common.
# Sfp PPTase inh: qHTS Assay for Inhibitors of Bacillus subtilis Sfp phosphopantetheinyl transferase (PPTase); Biochemical Sfp PPTase activity, qHTS; actives 3.5% (n = 310,000); Potency, µM, without a hit: largest response in the series, negative = inhibition, usual class: inhibitors;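 also: the enzyme is Sfp with the accession as filed and its product quenches rhodamine fluorescence; 0% = enzyme reaction without inhibitor and -100% = no enzyme wells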
#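 Step 1, compound plus 15 nM Sfp-PPTase, 15 min, room temperature. Step 2, add rhodamine-CoA (5 uM) and BHQ-2-YbbR (12.5 uM). Step 3, read 525/598 nm fluorescence at 0 and 30 min.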
# HP1b chromo inh: HTS for Inhibitors of HP1-beta Chromodomain Interactions with Methylated Histone Tails; Chromobox protein homolog 1 (Homo sapiens), P83916; AlphaScreen HP1-beta / biotin-H3K9me3 peptide binding; Potency, µM (series often up to 114 µM), inactives show at the top dose activity change, negative = inhibition, hits mostly inhibitors; actives 0.56% (n = 390,000); AID 540317, 2011; also: nearly all actives have a fitted effect of over 70% in size
# Target sequence (P83916 whole entry, looked up): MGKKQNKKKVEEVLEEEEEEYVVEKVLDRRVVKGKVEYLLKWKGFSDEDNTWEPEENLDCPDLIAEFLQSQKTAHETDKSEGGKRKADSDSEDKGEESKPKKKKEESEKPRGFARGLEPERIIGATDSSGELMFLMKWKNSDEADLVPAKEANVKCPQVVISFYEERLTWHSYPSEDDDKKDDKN
#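 AlphaScreen: HP1-beta (50 nM) preformed 30 min with biotin-H3(1-18)K9me3 peptide (50 nM) in PBS pH 7.4, 0.01% Tween-20. Compound added for 30 min at RT, then streptavidin donor/nickel chelate acceptor beads (10 ug/mL) for 30 min.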
# G9a block: qHTS Assay for Inhibitors of Histone Lysine Methyltransferase G9a. Potency, µM (series often up to 102 µM), without a hit: at the highest dose activity, negative = inhibition, hits mostly inhibitors. AID 504332, 2011. G9a H3K9 monomethylation, AlphaScreen, 2 h. actives 8.8% (n = 350,000); also: % is scaled to controls: 0 for no effect and ±100 for the full control effect; nearly all actives have a fitted effect of over 75% in size
# Target sequence (Q96KQ7 913-1193 limits assumed): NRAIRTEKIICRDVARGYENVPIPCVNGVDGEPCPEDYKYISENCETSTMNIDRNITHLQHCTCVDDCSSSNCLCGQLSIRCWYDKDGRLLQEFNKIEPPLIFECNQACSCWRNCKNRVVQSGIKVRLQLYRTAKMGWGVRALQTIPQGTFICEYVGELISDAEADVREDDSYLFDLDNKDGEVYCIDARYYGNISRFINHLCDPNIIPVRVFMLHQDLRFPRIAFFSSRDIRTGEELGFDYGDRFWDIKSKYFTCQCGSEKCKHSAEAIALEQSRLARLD
#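 Compounds were preincubated with 20 nM G9a for 15 min, after which biotinylated H3K9 peptide (500 nM) and SAM (20 uM) started a 2 h room-temperature reaction. Monomethylated product was quantified by antibody-based AlphaScreen chemiluminescence.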
# 12-LOX inh: Primary qHTS assay for inhibitors of human arachidonate 12S-lipoxygenase (ALOX12): Round 2; purified 12hLO, xylenol orange hydroperoxide absorbance; Potency, µM (doses to about 108 µM), without a hit: at the top dose activity change, negative = inhibition, hits mostly inhibitors; actives 1.1% (n = 580,000); Polyunsaturated fatty acid lipoxygenase ALOX12 (Homo sapiens), P18054; also: % is scaled to controls: 0 for no effect and ±100 for the full control effect
#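 Purified human 12hLO (150 nM final) in 25 mM Hepes, 0.01% Triton X-100, pH 7.0 was preincubated 15 min at room temperature with compound. Then 40 uM arachidonic acid was added, 30 min. Hydroperoxide was read by Fe-XO absorbance ratio 573/405 nm.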
# JMJD2A Tudor inh: qHTS Assay for Inhibitors of JMJD2A-Tudor Domain; Lysine-specific demethylase 4A (Homo sapiens), O75164; AlphaScreen JMJD2A-Tudor / H3K4me3 peptide binding; Potency, µM (doses to about 114 µM), for the others: top-dose activity change, negative = inhibition, most hits filed as inhibitors; actives 4.4% (n = 390,000); AID 504339, 2011; also: % is scaled to controls: 0 for no effect and ±100 for the full control effect; nearly all actives have a fitted effect of over 50% in size
# BAZ2B inh: qHTS Assay for Inhibitors of BAZ2B | Bromodomain adjacent to zinc finger domain protein 2B (Homo sapiens), Q9UIF8 | AlphaScreen BAZ2B-H3K14Ac peptide displacement | Potency, µM (titrated, usually from 114 µM), without a hit: at the highest dose activity change, negative = inhibition, most hits filed as inhibitors | actives 4.4% (n = 360,000); also: % is scaled to controls: 0 for no effect and ±100 for the full control effect; nearly all actives have a fitted effect of over 60% in size
#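 Multi-concentration screen (max 110 uM) measuring displacement of acetylated histone H3 peptide from BAZ2B by AlphaScreen, using 50 nM protein, 50 nM peptide and 10 ug/mL streptavidin donor plus Ni-chelate acceptor beads.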
# * hit, by the source's call; ? = inconclusive; nt = not tested or not shown; [ ] = remark or other dose. Calls follow the shape of the dose curve; as a rule, active = well fitted curve in the direction sought with a large enough effect; inconclusive = small, poorly fitted or top-dose-only effect, or another doubt; inactive = no such curve, though single readings can be large; an effect the other way counts as inactive or inconclusive. Potency is read from the fitted curve at half-maximal effect.
SMILES,Sfp PPTase inh,HP1b chromo inh,G9a block,12-LOX inh,JMJD2A Tudor inh,BAZ2B inh
CCc1ccc(C2CC(c3ccccc3)n3ncnc3N2)cc1 (centres undefined),1%,29%,79µM*,12%,-33%,4%
c1ccc(C(c2nnnn2Cc2cccs2)N2CCN(C3CCCC3)CC2)cc1 (centres undefined),-6%,16%,45µM*,0%,-24%,-3%
COc1cc(NC(=S)NCCc2ccc(S(N)(=O)=O)cc2)c(OC)cc1Cl,16µM*,14%,?,-24%,-11%,?
CCn1c(C(=O)NCc2ccc(F)cc2)cc2oc3ccccc3c21,nt,21%,1%[59 µM],-17%,-33%,1%
COC(=O)C1=C(C)N=C2SC=C(CC(=O)N3CCOCC3)N2C1c1ccc([N+](=O)[O-])cc1 (centres undefined),nt,nt,nt,13%,nt,nt
Cc1nc2ccccc2c(C)c1C(=O)c1ccc(Cl)cc1,nt,nt,nt,7.9µM*,nt,nt
Cc1ccc(C=Nc2ccc(-c3ccc(N=Cc4ccc(C)s4)cc3)cc2)s1,nt,nt,nt,-1%,nt,nt
CN(CC(=O)Nc1cccc(F)c1)C(=O)c1ccc(N2CCCC2)c([N+](=O)[O-])c1,nt,-22%,50µM*,0%,?,?
N/C(=N\OC(=O)c1ccc(Cl)cc1)c1ccccn1,0%,16%,nt,7%,-19%,9%
Cn1cc(S(=O)(=O)N2CCC(C(=O)Nc3cccc(F)c3)CC2)cc1C(N)=O,nt,nt,nt,0%,nt,nt
c1ncc(-c2ccoc2)c(NC2CC2)n1,79µM*,nt,0%[0.501 µM],?,nt,nt
COc1ccc(S(=O)(=O)N2CCOCC2)cc1C(=O)Nc1ccc(N2CCCCCC2)cc1,nt,?,nt,17%,10µM*,nt
COCCOCC(=O)NCCc1noc(-c2ccccc2)n1,nt,nt,nt,1%,nt,nt
O=C(NN1CCOCC1)c1ccn(COc2ccc(Br)cc2)n1,nt,nt,nt,31%,nt,nt
CCc1nc(NCC(C)C)c(C#N)c2c1COC(C)(C)C2,8%,42%,-5%[59 µM],28%,8%,-3%
CC1CCN(CC2CCCN(C(=O)C3(c4ccccc4)CC3)CC2)CC1 (centres undefined),nt,nt,nt,14%,nt,nt
CCCCn1c(SCc2c(C)noc2C)nc2cc(S(N)(=O)=O)ccc21,-7%,34%,50µM*,146%,-6%,0%
O=C(Nc1cc2c(oc1=O)CCCC2=O)c1cccc(Cl)c1,4%,10%,-11%,?,-7%,-23%
CCOc1cc(/C=C/c2nc3ccccc3s2)ccc1O,nt,nt,nt,40µM*,nt,nt
CCOC(=O)c1sc(N2N=C(C)/C(=C\c3ccc(OCC(=O)OC)cc3)C2=O)nc1C,-14%,34%,-2%,6%,-9%,7%
CCc1ccccc1NC(=O)c1ncoc1-c1cccc(C)c1,nt,nt,nt,35%,nt,nt
O=C(Cc1ccccc1)NC(NNc1ccccc1)(C(F)(F)F)C(F)(F)F,9%,?,10µM*,?,?,6%
Cc1ccc(S(=O)(=O)N(CC(=O)NC(C(C)C)C(C)C)c2ccccc2C)cc1,nt,nt,nt,-4%,nt,nt
Cc1cc(O)c(C(C[N+](=O)[O-])c2ccc(Cl)cc2Cl)c(=O)o1 (centres undefined),?,16%,4.5µM*,nt,-14%,?
COc1ccc(NC(=O)CCS(=O)(=O)c2ccccc2)c(OC)c1,8%,6%,-2%[59 µM],-19%,-18%,4%
SMILES,Sfp PPTase inh,HP1b chromo inh,G9a block,12-LOX inh,JMJD2A Tudor inh,BAZ2B inh
COc1ccccc1/C(C)=N/NC(=S)NCc1ccccc1,16%,-20%,-46%,40µM*,?,?
COC(=O)c1[nH]c2ccc(F)cc2c1NC(=O)CCN1CCN(Cc2ccc3c(c2)OCO3)CC1,4%,33%,-21%,1%,-19%,10%
COc1ccc2[nH]c(=O)c(CNc3ccccc3)cc2c1,50µM*,14%,35µM*,?,-28%,0%
CN1/C(=C/C2CC(=O)NC2=O)C(C)(C)c2ccccc21 (centres undefined),-19%,26%,?,-23%,-27%,-5%
CC1CC(NN(C)C)C(C#N)(C#N)C(C)C1(C#N)C#N (centres undefined),nt,nt,nt,-25%,nt,nt
COc1ccc(OC)c(S(=O)(=O)Nc2ccc(-c3ccc(N4CCC(C)CC4)nn3)cc2)c1,nt,nt,nt,8.9µM*,nt,nt
O=C(Nc1cccc2nsnc12)c1ccc(-c2ccc(Br)cc2)o1,40µM*,15%,40µM*,35µM*,3%,-32%
O=C(O)Cc1ccc(F)cc1Cl,nt,nt,nt,22%,nt,nt
Cc1ccc(-n2nc3c(c2NC(=O)c2c(-c4ccccc4Cl)noc2C)CSC3)cc1,-26%,18%,45µM*,nt,-24%,0%
CCn1c2c(c(=N)c3c1CCC3)CCCC2,4%,20%,8%,137%,-13%,4%
CC1CCCN(C(=S)SCC(=O)O)C1 (centres undefined),14%,30%,20%[59 µM],0%,10%,2%
CCCOc1ccc(/C(O)=C2/C(=O)C(=O)N(CCCN3CCOCC3)C2c2ccncc2)cc1 (centres undefined),?,nt,14µM*,nt,nt,?
Cc1cc(=O)[nH]c(/N=C(\N)Nc2ccc3c(c2)OCCO3)n1,-16%,-18%,22µM*,?,-8%,-24%
NS(=O)(=O)c1ccc(CCNC(=O)CNCCc2ccc(C(F)(F)F)cc2)cc1,-5%,-7%,-1%,-40%,18µM*,50µM*
O=[N+]([O-])c1cc2c(cc1/C=N\NS(=O)(=O)c1ccccc1)OCO2,-17%,23%,4µM*,-20%,-11%,-5%
CCN(c1ccccc1)S(=O)(=O)c1cc(NC(=O)CN2CCN(C)CC2)ccc1Cl,nt,?,nt,?,0.89µM*,nt
COc1ccccc1-c1nnc(SC(C(=O)c2c[nH]c3ccccc23)c2ccccc2)n1C (centres undefined),-3%,37%,79µM*,-15%,?,-6%
CC(Oc1cccc(Cl)c1)C(=O)Nc1ccccc1N1CCCC1 (centres undefined),nt,-4%,50µM*,-3%,?,-7%
CCN(c1ccccc1)S(=O)(=O)c1ccc(Cl)c(NC(=O)CSc2nncs2)c1,-9%,18%,5%,-8%,79µM*,4%
Cc1ccc(C(c2sc3ncnn3c2O)N2CCC(C)CC2)cc1 (centres undefined),10%,44%,-2%[59 µM],6%,1%,-4%

# Source: PubChem BioAssay (National Center for Advancing Translational Sciences (NCATS))
